# MPTP inh: mitochondrial permeability transition pore inhibitors, primary screen, biochemical, isolated mouse mitochondria, absorbance; inhibition, % at 10 µM; Ca2+ swelling absorbance, 30 min; 360,000 tested, 1.4% active;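 active = inhibition of 50% or more, scaled per plate between neutral and stimulator controls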;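 note: 0% = DMSO wells given calcium and 100% = 1 mM EGTA wells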
# CSC inhib: cancer stem cell viability inhibitors, primary screen, luminescence | inhibition, % at 7.5 µM | cancer stem cell-like cells viability | 300,000 tested, 1.1% active; in the data active = inhibition above about 75%; tested in HMLE shEcad cells
# Mdm2 MdmX PPI: inhibitors of human Mdm2-MdmX association, primary screen, cell-based, luminescence, split luciferase, SaOS-2, uHTS; 330,000 tested, 3% active; SaOS-2 split-luciferase Mdm2/MdmX complementation; inhibition, % at 8 µM; Protein Mdm4 (Homo sapiens) + E3 ubiquitin-protein ligase Mdm2 (Homo sapiens), …;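 active = inhibition of at least 50% at 8 µM in the primary screen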
# Target sequence (O15151 whole entry, looked up): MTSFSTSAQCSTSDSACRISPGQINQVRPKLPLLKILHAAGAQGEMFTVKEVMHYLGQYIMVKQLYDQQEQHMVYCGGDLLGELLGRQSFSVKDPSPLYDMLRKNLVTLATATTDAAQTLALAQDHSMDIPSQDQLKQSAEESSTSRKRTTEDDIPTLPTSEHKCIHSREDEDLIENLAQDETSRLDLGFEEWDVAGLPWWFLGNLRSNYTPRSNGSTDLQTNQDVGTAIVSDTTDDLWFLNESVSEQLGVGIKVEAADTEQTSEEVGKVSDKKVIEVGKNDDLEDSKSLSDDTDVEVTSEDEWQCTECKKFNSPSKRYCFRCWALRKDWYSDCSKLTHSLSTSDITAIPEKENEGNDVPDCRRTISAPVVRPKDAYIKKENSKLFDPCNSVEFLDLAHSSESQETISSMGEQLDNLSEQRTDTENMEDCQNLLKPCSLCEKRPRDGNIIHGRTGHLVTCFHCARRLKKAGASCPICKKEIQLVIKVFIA
# Target sequence (Q00987 whole entry, looked up): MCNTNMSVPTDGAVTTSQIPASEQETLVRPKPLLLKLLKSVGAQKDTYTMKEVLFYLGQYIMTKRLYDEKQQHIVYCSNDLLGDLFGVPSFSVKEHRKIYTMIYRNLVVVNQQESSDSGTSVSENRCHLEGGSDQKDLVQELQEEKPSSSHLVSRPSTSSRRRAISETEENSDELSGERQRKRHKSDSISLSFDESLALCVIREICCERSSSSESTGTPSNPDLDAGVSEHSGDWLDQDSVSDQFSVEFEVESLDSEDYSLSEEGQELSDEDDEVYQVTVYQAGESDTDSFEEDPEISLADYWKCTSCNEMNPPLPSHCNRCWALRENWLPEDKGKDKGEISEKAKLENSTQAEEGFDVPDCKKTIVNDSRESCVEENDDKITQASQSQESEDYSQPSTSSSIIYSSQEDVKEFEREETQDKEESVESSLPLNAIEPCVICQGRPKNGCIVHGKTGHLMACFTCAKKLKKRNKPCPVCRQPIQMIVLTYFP
# Beta cell apopt: inhibitors of cytokine-induced beta cell apoptosis, primary screen, luminescence; INS-1E cytokine-induced death, ATP luminescence, 48 h; percent of positive-control rescue, neutral wells zero; protection from apoptosis, % (concentration not given with the values); 300,000 tested, 0.8% active;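 active = Every replicate reaches about 75%, or at least half do and their mean reaches it too, limit read from the data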;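 note: 0% = cytokine-treated negative control wells and 100% = positive control rescue; higher means more ATP so stronger rescue from cytokine killing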
# SKKanGAS inh: S. pyogenes SKKanGAS growth inhibitors in kanamycin, primary screen, streptokinase expression inhibitor project, SKKanGAS strain, BacTiter-Glo luminescence; 6 h; inhibition, % at 7.5 µM; 300,000 tested, 1.3% active; AID 1662, 2009;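 active = mean replicate score, as percent of positive control median, at least 50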;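 note: strain carries kanamycin resistance gene driven by streptokinase promoter and grows in 40 µg/ml kanamycin; loss of luminescence reflects streptokinase promoter inhibition or plain growth inhibition; 0% = median of DMSO wells and 100% = positive control at its reference dose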
# NR3A LBD binder: binders of NR3A ligand-binding domain, primary screen, biophysical, differential scanning fluorimetry, uHTS | NR3A LBD differential scanning fluorimetry, Tm shift; 0% = protein alone, 100% = glycine-bound protein | Tm shift relative to glycine control, % at 25 µM | 340,000 tested, 2.5% active;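 active = melting temperature shift of at least 10% of the positive control shift, at one fixed dose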
# * hit, by the source's call; / = no result shown. Only some compounds are listed: those with a hit (about 6.9% of all), similar ones and a draw of the others.
SMILES,MPTP inh,CSC inhib,Mdm2 MdmX PPI,Beta cell apopt,SKKanGAS inh,NR3A LBD binder
Cc1cccc2sc(NC(=O)c3cccc(S(=O)(=O)N4CCc5ccccc54)c3)nc12,11,-1,43,14,6,10
COc1cccc(NC(=O)CCNS(=O)(=O)c2ccc3c(c2)CC(C)N3C(=O)C2CC2)c1 (configuration not stated),-1,-2,21,0,-8,0
CCOC(=O)Nc1c(Cl)n(C)c(=O)n(C)c1=O,-1,-2,-5,-2,0,11*
O=C(OCc1c(-c2ccccc2)ncc2ccccc12)c1ccc(F)cc1,0,-10,9,5,/,14*
COc1cccc(NC(=O)C(C)Sc2nnc(C3CC3)n2C2CC2)c1 (configuration not stated),0,/,1,/,/,0
Cc1ccc(C(=O)N2CCCC(N3CCN(c4cccc(C(F)(F)F)c4)CC3)C2)s1 (configuration not stated),-3,20,2,3,-4,1
O=C(NN1C(=O)/C(=C/c2ccc(O)c(O)c2)SC1=S)c1ccccc1,15,61,23,-3,0,13*
CCOc1cc(/C=C\c2[nH]c(=O)[nH]c(=O)c2[N+](=O)[O-])ccc1OC(C)CC (configuration not stated),/,78*,27,-1,9,-14
Cc1ccc2c(c1)N(CC(=O)N1CCCCCC1)C(=O)C(C)O2 (configuration not stated),0,-6,-4,-3,-5,0
Cc1ccc(C)c(OCC(=O)Nc2ccncc2)c1,1,-5,-8,1,5,-1
CCn1c(C)nc2cc(C(=O)N/N=C/c3cccc(OC)c3O)ccc21,-2,109*,35,/,8,-2
O=C(CSc1nc2ccccc2o1)Nc1ccccc1N1CCCCCC1,12,38,-1,-4,59*,-2
CN(C)C1=NC[C@H](Cc2ccccc2)N1CCCC1CCCCC1,3,27,43,87*,/,-5
COc1ccccc1-c1nnc(NC(=O)c2ccc(S(=O)(=O)N(C)CC3CCCO3)cc2)o1 (configuration not stated),0,-6,1,-9,54*,-2
Cc1csc2c(SCC(=O)NNC(=O)C(Cl)Cl)ncnc12,3,-2,12,-6,18,0
CC1(C)SC2C(NC(=O)C3(N)CCCCC3)C(=O)N2C1C(=O)O (configuration not stated),0,/,/,/,/,0
COc1ccc(C(=O)CC(=O)C(=O)Nc2ccccc2Cl)cc1,1,5,/,-2,56*,-4
O=C(/C=C/c1ccccc1Cl)c1ccccc(=O)c1O,3,108*,/,60,90*,-5
CCOC(=O)N1CCN(S(=O)(=O)c2ccc(C(=O)Nc3nnc(C4CC4)o3)cc2)CC1,0,6,9,-4,3,-3
O=C1CCSc2ccc(Cl)cc2N1Cc1ccc(Cl)cc1,1,4,24,4,53*,-4
CN(C(=O)c1cccc(N2C(=O)C3C4C=CC(C4)C3C2=O)c1)C1CCCCC1 (configuration not stated),0,-8,15,5,-1,0
CN(C)CCCN(C(=O)c1ccc(S(=O)(=O)N2CCCCC2)cc1)c1nc2cc3c(cc2s1)OCO3,1,7,10,-7,2,0
O=C(N1CCCCC1)C12CC3CC(C1)CC(C(=O)N1CCCCC1)(C3)C2,5,-1,15,-6,0,21*
O=S(=O)(Cc1ccc(Cl)cc1)NCc1ccc2c(c1)OCO2,0,-7,21,-1,-1,-1
CCN1C[C@@H]2[C@@H]3C(=O)N(Cc4ccccc4)C(=O)[C@@H]3[C@](Cc3ccccc3)(C(=O)OC)N2C1=NC,2,/,7,/,/,0
SMILES,MPTP inh,CSC inhib,Mdm2 MdmX PPI,Beta cell apopt,SKKanGAS inh,NR3A LBD binder
O=C1OCCN1C(=O)[C@H]1[C@H](c2ccc(F)cc2)C(c2cccc(Cl)c2)=NN1c1ccc(Br)cc1,-1,/,32,/,/,25*
O=C(O)C(Cc1c[nH]c2ccccc12)N1C(=O)C2C3c4ccccc4C(c4ccccc43)C2C1=O (configuration not stated),-2,-5,7,-5,3,1
CC(C)(C)c1ccc(Cn2nnc3c(=O)[nH]c(C4CCCN(C(=O)Cc5cccs5)C4)nc32)cc1 (configuration not stated),-3,0,34,8,12,-18
O=C(Nc1nc(-c2ccc3c(c2)OCCO3)cs1)c1ccco1,1,5,-128,3,56*,/
CCCCNC(=O)c1ccc2nc(CC)c(N(C)Cc3ccc(OC)cc3)n2c1,1,/,/,/,/,/
COC(=O)c1ccc(C(NC(=O)OCc2ccccc2)/C(F)=C/[C@@H](C)C(=O)NCc2ccc(-c3ccccc3)cc2)cc1 (some centres not stated),/,8,38,-2,/,0
O=C(NCc1n[nH]c(=S)n1-c1cccc(C(F)(F)F)c1)c1ccco1,0,-1,-2,-4,-2,1
COc1cc(/C=C2\OC(=O)c3c(OC)cccc32)ccc1O,-1,2,32,13,14,17*
CC(C)Oc1cccc(C(=O)NC(=S)N2CCN(c3ccc(C(F)(F)F)cc3[N+](=O)[O-])CC2)c1,1,24,46,6,97*,-3
O=C(c1cc(-c2ccco2)nc2ccccc12)N1CCCC(C(F)(F)F)C1 (configuration not stated),1,/,7,-5,/,2
Cc1ccccc1CS(=O)(=O)c1ccc(C(=O)N2CCOCC2)cc1[N+](=O)[O-],3,-8,38,-35,-3,0
COc1ccc2[nH]c3c(=O)n(/N=C/[C@H]4C(C)C=C(C)CC4C)c(=O)[nH]c3c2c1 (some centres not stated),25,88*,16,5,6,-2
O=c1cc(N2CCCCC2)c(-c2ccccc2)nn1Cc1cccc(Cl)c1,2,88*,-15,/,52*,0
COc1cc(C2Nc3ccccc3NC3=C2C(=O)CC(C)(C)C3)cc(OC)c1OC(C)=O (configuration not stated),0,-16,-29,-7,-1,-1
COCCNc1nc(Oc2ccc(C(N)=O)cc2)c2sccc2n1,1,/,/,/,/,/
CCc1nc(N)c(C#N)c(-c2cccnc2)c1C,0,6,18,-5,/,1
Cc1ccc2nc(-c3sc4nc(C)cc(C)c4c3N)[nH]c2c1,4,-21,-51,6,1,15*
CCc1ccc(OC(C)C(=O)Nc2ccccc2C(=O)N2CCOCC2)cc1 (configuration not stated),0,-23,16,-12,0,7
Cc1nc(-c2ccccc2)sc1C(=O)/C=C/c1ccc(Cl)cc1,5,94*,35,2,-10,2
CNc1oc(-c2ccccc2F)nc1S(=O)(=O)c1ccc(C)cc1,0,-1,20,/,3,13*
CCc1nc(Nc2ccc3c(c2)OCO3)c2oc3ccccc3c2n1,5,18,18,5,12,-4
O=C(O)c1cccc2c1-c1ccc(Cl)cc1C2=O,-2,/,/,/,/,14*
c1cncc(-c2nc3cc4ccccc4cc3[nH]2)c1,2,9,-178,6,-5,22*
COc1ccc2nc(-n3c(C)ccc3C)sc2c1,-1,-1,20,2,54*,3
